Measured values as given in the OligoGym collection.

molecular target: P4HB; assay: pooled miR-30 sensor sort-seq; sequence = guide strand; conditions: shRNA
Note: reference of the scale not given here.

| Sequence | sensor-assay potency score (higher = more potent) |
| --- | --- |
| TTGTAATCAATGACCGTCCTGT | 0.492 |
| TATTTGGAGAACACGTCACTGT | -0.00902 |
| TTCACCTCCAAAAATCTTCGGG | 0.109 |
| TAGAACTCCACAAAGACGTTTT | -0.145 |
| TTGCAGTGACCACACCATGGGG | -1.18 |
| TTGGCAGTCGAGTCCATCTTGG | -1.06 |
| TTTCTTAAAACCATCCAGCGTG | -0.457 |
| TTTGATAAAGTCCAGCAGGTTC | -0.96 |
| TTTCTGATCATCGTCTTCCTCC | 0.0481 |
| TTGACAGGCTGCTTGTCCCAGT | -0.656 |
| TTCCTGAAGAACTTGATGGTGG | 0.134 |
| TTGGAGAACACGTCACTGTTGG | 0.0264 |

molecular target: PAFAH1B2; assay: as above; conditions: shRNA

| Sequence | sensor-assay potency score (higher = more potent) |
| --- | --- |
| TTCTGCTGTATTTTCGTGGTTA | 0.637 |
| TTGTGCTGAGACATCCATCGGT | 0.723 |
| ATGAATTTAAACAACAATCTTC | -0.0238 |
